A selection: hits, their analogues and other compounds. The true share with any hit is near 2.1%.
Rce1 inh – yeast Rce1p protease inhibitors, primary screen, biochemical, fluorescence, cell-free homogeneous. calls only. yeast membranes, quenched prenylated peptide cleavage fluorescence. AID 2563, 2010. actives 0.27% (n = 290,000). CAAX prenyl protease 2 (Saccharomyces cerevisiae (strain ATCC 204508 / S288c)), Q03530;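 active = fall in fluorescence gain of 50% or more versus controls, with final raw signal at or below 3038400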
PLC-beta3 inh – human PLC-beta3 inhibitors, primary screen, biochemical, fluorescence | Purified PLC-beta3, fluorogenic substrate | inhibition, % at 12.2 µM | actives 0.18% (n = 370,000); in the data active = inhibition above about 11%
ADAM17 inh – ADAM17 inhibitors, primary screen, biochemical, QFRET; inhibition, % at 6.95 µM; recombinant ADAM17, EDANS/DABCYL FRET peptide cleavage; Disintegrin and metalloproteinase domain-containing protein 17 (Homo sapiens), P78536; actives 0.83% (n = 370,000);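 active = inhibition above the mean of compounds lying between control limits plus 3 SD, set per campaign, cut at about 8.5% in these data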
ADAM10 inh – human ADAM10 inhibitors, primary screen, biochemical, QFRET, HTS | recombinant ADAM10, EDANS/DABCYL FRET peptide cleavage, 3 h | inhibition, % at 7 µM | actives 0.62% (n = 370,000);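 active = inhibition above a per-campaign cutoff equal to the mean of compounds falling between control-based bounds plus 3 SD, cut at about 20% in these data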
PLCg1 inh – PLC-gamma1 enzyme inhibitors, primary screen, biochemical, fluorescence, purified enzyme. 1-phosphatidylinositol 4,5-bisphosphate phosphodiesterase gamma-1 (Homo sapiens), P19174. fluorogenic substrate. inhibition, % at 12.2 µM. actives 0.84% (n = 370,000); in the data active = inhibition above about 9.5%
ADAM10 counter – ADAM10 inhibitors, counter-screen for ADAM17 exosite inhibitor project, biochemical, FRET, human ADAM10 | inhibition, % at 6.95 µM | recombinant ADAM10, EDANS/DABCYL FRET peptide cleavage, 3 h | AID 743256, 2014 | shares compounds with ADAM17 inh | actives 47% (n = 2,900);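 active = mean inhibition over the triplicate runs exceeds the activity threshold set in the earlier primary screen, cut at about 20% in these data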
ADAM17 confirm – ADAM17 inhibitors, hit retest, confirmation, biochemical, QFRET peptide cleavage. AID 743257, 2014. recombinant ADAM17, EDANS/DABCYL QFRET peptide cleavage. inhibition, % at 6.95 µM. actives 65% (n = 2,900). shares compounds with ADAM17 inh;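 active = mean inhibition across replicates above the hit cutoff set in the primary screen, cut at about 8.5% in these data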
Large screens that a line does not name were inactive (follow-up assays come after a bar, where shown).

O=C(CNC(=O)c1nc[nH]c1C(=O)N1CCNCC1)OCc1ccccc1	none
CCn1c2c(c3cc(Br)ccc31)CCC/C2=N\O	ADAM17 inh 9.5 | ADAM10 counter inactive | ADAM17 confirm inactive
O=S(=O)(NCCc1csc(-c2ccc(C(F)(F)F)cc2)n1)c1ccc2c(c1)OCCO2	ADAM17 inh 9.3 | ADAM10 counter inactive | ADAM17 confirm 10
O=S(=O)(c1ccccc1)N1CCN(c2cccc(Cl)c2)CC1	none
Cc1cc(C)nc(SCC(=O)c2ccc(O)c(O)c2)n1	none
COc1ccccc1C(=O)OCC(=O)c1cccc([N+](=O)[O-])c1	none
COc1ccccc1NC(=O)N(C)C[C@@H]1OCc2cnnn2CCCC(=O)N([C@@H](C)CO)C[C@H]1C	ADAM17 inh 8.8 (no result: Rce1 inh) | ADAM10 counter inactive | ADAM17 confirm inactive
C=C(C)COc1ccc(-c2[nH]ncc2-c2ccc(OC)cc2)c(O)c1	none
COC(=O)[C@]12CCCCC=C1N(CCc1ccc(OC)c(OC)c1)C(=O)[C@H](CC(=O)NCCCCc1ccccc1)C2	none (no result: Rce1 inh)
Cn1cnnc1SCCNS(=O)(=O)c1cccc([N+](=O)[O-])c1	none
CC(=O)c1ccc(NC(=O)C(C)OC(=O)C2CCN(c3ccc(C(F)(F)F)cn3)CC2)cc1 (configuration not stated)	ADAM17 inh 9.0 | ADAM10 counter inactive | ADAM17 confirm 9.1
COc1cccc(CNc2ccc([N+](=O)[O-])cc2C)c1	ADAM17 inh 11.8 | ADAM10 counter inactive | ADAM17 confirm 12.4
NS(=O)(=O)c1cccc(NC(=O)/C=C/c2cccs2)c1	none
CC(C)(C)NC(=O)NC(=O)COC(=O)CCCc1c[nH]c2ccccc12	ADAM17 inh 12 | ADAM10 counter inactive | ADAM17 confirm inactive
COc1ccc(CCC(=O)NCC(=O)OCc2ccccc2)cc1	none
COC(=O)[C@]12CCCCC=C1N(CCc1ccc(OC)c(OC)c1)C(=O)[C@H](CC(=O)NCc1cccc(C(F)(F)F)c1)C2	ADAM17 inh 8.8 (no result: Rce1 inh) | ADAM10 counter 24.2 | ADAM17 confirm 14.9
COc1cc(C(C(=O)NC2CCCCC2)N(C(=O)Cc2c[nH]c3ccccc23)c2ccccc2C)cc(OC)c1OC (configuration not stated)	ADAM17 inh 9.5 | ADAM10 counter 28 | ADAM17 confirm 16
O=C(c1ccc(CS(=O)Cc2ccccc2Cl)o1)N1CCN(c2ccccn2)CC1 (configuration not stated)	ADAM17 inh 12 | ADAM10 counter inactive | ADAM17 confirm inactive
CC(CCc1ccccc1)NC(=O)COC(=O)C12CC3CC(CC(Br)(C3)C1)C2 (configuration not stated)	none
CC(C)(C)OC(=O)NCCCC[C@H](NC(=O)c1nc[nH]c1C(=O)NCc1ccccc1)C(=O)OC(C)(C)C	ADAM17 inh 9.2 | ADAM10 counter 35.2 | ADAM17 confirm 19.7
COc1ccccc1CC(=O)Nc1ncc(C)s1	none
COc1cccc(C(O)c2ncc(-c3cccc(C(F)(F)F)c3)[nH]2)c1 (configuration not stated)	ADAM17 inh 10.3 (no result: Rce1 inh) | ADAM10 counter inactive | ADAM17 confirm 9.8
CCOc1ccc(CN(C)CC(=O)Nc2ccc([N+](=O)[O-])cc2Cl)cc1	none
Cc1cccc(C)c1NC(=O)C1(C)CSCC(=O)N1CCc1c[nH]c2ccccc12 (configuration not stated)	ADAM17 inh 11 (no result: Rce1 inh) | ADAM10 counter inactive | ADAM17 confirm inactive
NS(=O)(=O)c1cccc(NC(=O)COC(=O)CCSc2ccccc2)c1	none
CC1(c2ccc3ccccc3c2)NC(=O)N(CC(=O)N2CCCC(C(F)(F)F)C2)C1=O (configuration not stated)	none (no result: Rce1 inh)
COc1ccc(C(=O)Nc2cc(-c3ccccc3)nn2-c2ccccc2F)cc1	none (no result: Rce1 inh)
CCN(C[C@H]1N[C@@](C)(C(=O)OC)[C@H]2C(=O)N(Cc3ccccc3)C(=O)[C@@H]12)S(=O)(=O)c1ccc(C(C)(C)C)cc1	ADAM17 inh 9.4 (no result: Rce1 inh) | ADAM10 counter 20.8 | ADAM17 confirm 13.4
COc1ccccc1NC(=O)NC1(C(=O)N2CCC(C)CC2)CCCCC1	none (no result: Rce1 inh)
C/C(=N\NC(=O)c1nnn(-c2nonc2N)c1CN(C)c1ccccc1)c1cccnc1	none
Cc1cc(C)c(S(=O)(=O)N2CCCC(C(=O)NCc3ccncc3)C2)c(C)c1 (configuration not stated)	none
C=CCNC(=O)COc1cc(C)cc(C)c1C	none
CC(C)C(NC(=O)c1ccccc1)C(=O)OCC(=O)N1CCCCC1 (configuration not stated)	none (no result: Rce1 inh)
NS(=O)(=O)c1ccc(CNC(=O)c2ccc3ccccc3n2)cc1	none
NC(=O)[C@H]1CC2(CC(c3cccc(NC(=O)COc4ccc(Cl)cc4)c3)=NO2)CN1C(=O)CC(c1ccccc1)c1ccccc1 (some centres not stated)	ADAM17 inh 18.0, ADAM10 inh 35.4 | ADAM10 counter 37.3 | ADAM17 confirm 21.0
COc1cc2c(c(O)c1OC)-c1c(cc(OC)c(OC)c1OC)C[C@@H](C)[C@@H](C)C2	ADAM17 inh 8.8 | ADAM10 counter inactive | ADAM17 confirm inactive
COC(=O)c1cc(C(=O)OC)n(Cc2ccc(C)cc2)c1C	ADAM17 inh 9.2 | ADAM10 counter inactive | ADAM17 confirm inactive
CC1(c2nnc(Cc3ccccc3)o2)CC(c2ccc(C#N)cc2)=NO1 (configuration not stated)	ADAM17 inh 9.0 | ADAM10 counter inactive | ADAM17 confirm inactive
CCOc1ccc2nc(NC(=O)C3CCN(S(=O)(=O)c4cnc[nH]4)CC3)sc2c1	ADAM17 inh 8.7 | ADAM10 counter inactive | ADAM17 confirm inactive
C[C@H](CO)N1C[C@H](C)[C@@H](CN(C)S(=O)(=O)c2ccc(F)cc2)Oc2ccc(NC(=O)Nc3ccccc3)cc2C1=O	none (no result: Rce1 inh)
CC(C)Oc1cc(NC(=O)CS(=O)CC(=O)Nc2cccc(C(F)(F)F)c2)c(Cl)cc1Cl (configuration not stated)	ADAM17 inh 9.2 | ADAM10 counter 31.0 | ADAM17 confirm 15.8
Cc1cc(NC(=O)CS(=O)(=O)c2cn(Cc3ccccc3Cl)c3ccccc23)no1	none
COC(=O)[C@]12C[C@H](CC(=O)N3CCOCC3)C(=O)N(Cc3ccccc3)C1=C[C@H](C(C)(C)C)O[C@@H]2C	none (no result: Rce1 inh)
COc1ccc2ccccc2c1C=Nn1c(-c2n[nH]c3c2CCC3)n[nH]c1=S	ADAM17 inh 10 (no result: Rce1 inh) | ADAM10 counter inactive | ADAM17 confirm inactive

Bioassay records deposited in PubChem by several laboratories.
